Results filed as inconclusive are left out. Unmarked numbers belong to inactive results. Calls come from the whole dose curve; as a rule, active = well fitted cell-killing curve with a large enough effect; inconclusive = small, poorly fitted or top-dose-only effect; inactive = no such curve, though single readings can be large or run the other way.
Assay: qHTS of pediatric cancer cell lines to identify multiple opportunities for drug repurposing: Primary screen for SK-N-SH cells (AID 1347098);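 note: DMSO served as neutral control and bortezomib at 2.3 µM as positive control; % is set by controls: 0 for no effect and ±100 for the full control effect; nearly all actives have a fitted effect of over 65% in size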
Conditions: SK-N-SH viability, CellTiter-Glo luminescence, 48 h; series mostly up to 57 µM; activity change, negative = cytotoxic: at the top concentration
Procedure, shortened: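 Cells (500-1,000/well) rested 5 h, then received compounds for 48 h; metabolically active cells were measured by CellTiter-Glo luminescence. Final concentrations spanned up to 46 µM (MIPE, 11-point) or 0.59 nM-46 µM (NPC, 8-point) in primary screens, 11-point in follow-ups.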

Structure (SMILES) | activity change, negative = cytotoxic
O=C(CN1CCN(Cc2ccc3c(c2)OCO3)CC1)N1c2ccccc2Sc2ccccc21 | 4.05%
OC[C@H]1O[C@@H](Oc2ccc(O)cc2)[C@H](O)[C@@H](O)[C@@H]1O | 3.62%
NCc1ccccc1Sc1ccccc1CO | -16.7%
CCC1NC(=O)c2cc(S(N)(=O)=O)c(Cl)cc2N1 (stereo not given) | -25%
O=C(Nc1ccc([N+](=O)[O-])cc1)Nc1ccc([N+](=O)[O-])cc1 | 5.5%
C#C[C@]1(O)CC[C@H]2[C@@H]3CCC4=CC(=O)CC[C@@H]4[C@H]3CC[C@@]21CC | -1.7%
Cc1ncc(CO)c(C=O)c1O | -0.402%
COc1cc(C(=O)NCc2ccc(OCCN(C)C)cc2)cc(OC)c1OC | -8.9%
Nc1ccc(S(=O)(=O)NCc2ccccc2)cc1 | 2.64%
CCCCCCCCCCCCSCCOCCO | 14.8%
O=C(O)CCNC(=O)c1ccccc1 | -0.0751%
OCc1ccccn1 | 7.72%
CCCN(CCC)S(=O)(=O)c1ccc(C(=O)O)cc1 | -9.12%
COc1ccc2c(c1)c1c3n2CCN(C)C3=NCC1 | -16.7%
CCN[C@@H]1C[C@H](N)[C@@H](OC2OC(CN)=CCC2N)[C@H](O)[C@H]1O[C@H]1OC[C@](C)(O)[C@H](NC)[C@H]1O (stereo not given in full) | -5.21% [at 0.741 µM]
CN(C)CCOC(=O)C(c1ccccc1)C1(O)CCCC1 (stereo not given) | -3.47%
O=C(O)P(=O)(O)O | 9.47%
COc1cc(NS(=O)(=O)c2ccc(N)cc2)ncn1 | 4.18%
O=[N+]([O-])c1cccc(S(=O)(=O)NCCNS(=O)(=O)c2cccc([N+](=O)[O-])c2)c1 | -17.1%
c1ccc(-c2nc[nH]c2-c2ccccc2)cc1 | -20.4%
C=C[C@@]1(C)CC(=O)[C@]2(O)[C@@]3(C)[C@@H](O)CCC(C)(C)[C@@H]3[C@H](O)[C@H](OC(C)=O)[C@@]2(C)O1 | -9.81%
CN1CCN(C2=Nc3ccccc3Sc3ccc(Cl)cc32)CC1 | -15.3%
CCN(CC)CCNC(=O)COc1ccc(OC)cc1 | -29.6%
CCOc1ccc(NC(C)=O)cc1 | -5.87%

Assay: qHTS of pediatric cancer cell lines to identify multiple opportunities for drug repurposing: Primary screen for NB1643 cells (AID 1347099);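 note: plate controls were DMSO neutral control for no effect and bortezomib positive control for full effect; nearly all actives have a fitted effect of over 50% in size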
Conditions: NB1643 neuroblastoma viability, CellTiter-Glo luminescence, 48 h; series mostly up to 46 µM; activity change, negative = cytotoxic: at the top concentration
Procedure, shortened: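 Phenotypic viability qHTS, 48 h compound exposure, CellTiter-Glo luminescence read-out; multi-concentration dosing so that potency and efficacy derive directly from the primary screen's curves.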

Structure (SMILES) | activity change, negative = cytotoxic
O=C(CN1CCN(Cc2ccc3c(c2)OCO3)CC1)N1c2ccccc2Sc2ccccc21 | 8.79%
NS(=O)(=O)Cc1noc2ccccc12 | 13.2%
OC[C@H]1O[C@@H](Oc2ccc(O)cc2)[C@H](O)[C@@H](O)[C@@H]1O | 4.03%
NCc1ccccc1Sc1ccccc1CO | 10.3%
CCC1NC(=O)c2cc(S(N)(=O)=O)c(Cl)cc2N1 (stereo not given) | 7.36%
CC(=O)NO | 3.41%
O=C(Nc1ccc([N+](=O)[O-])cc1)Nc1ccc([N+](=O)[O-])cc1 | -1.75%
C#C[C@]1(O)CC[C@H]2[C@@H]3CCC4=CC(=O)CC[C@@H]4[C@H]3CC[C@@]21CC | 3.81%
Cc1ncc(CO)c(C=O)c1O | 2.31%
COc1cc(C(=O)NCc2ccc(OCCN(C)C)cc2)cc(OC)c1OC | -4.12%
Nc1ccc(S(=O)(=O)NCc2ccccc2)cc1 | -1.53%
CCCCCCCCCCCCSCCOCCO | 5.79%
O=C(O)CCNC(=O)c1ccccc1 | 3.74%
OCc1ccccn1 | 10.1%
NS(=O)(=O)c1ccc(Cl)c(S(N)(=O)=O)c1 | -2.39%
CCCN(CCC)S(=O)(=O)c1ccc(C(=O)O)cc1 | 7.88%
CC1CCc2c(N3CCC(O)CC3)c(F)cc3c(=O)c(C(=O)O)cn1c23 (stereo not given) | -25.5%
CC(=O)NCCCCCC(=O)O | 15.7%

Structure (SMILES) | activity change, negative = cytotoxic
COc1ccc2c(c1)c1c3n2CCN(C)C3=NCC1 | 0%
CCN(CC)CCOc1ccccc1C(=O)CCc1ccccc1 | 3.35%
CCN[C@@H]1C[C@H](N)[C@@H](OC2OC(CN)=CCC2N)[C@H](O)[C@H]1O[C@H]1OC[C@](C)(O)[C@H](NC)[C@H]1O (stereo not given in full) | 4.64% [at 0.597 µM]
CN(C)CCOC(=O)C(c1ccccc1)C1(O)CCCC1 (stereo not given) | 0%
O=C(O)P(=O)(O)O | 8.91%
CC1(COc2ccc(CC3SC(=O)NC3=O)cc2)CCCCC1 (stereo not given) | 15.3%
COc1cc(NS(=O)(=O)c2ccc(N)cc2)ncn1 | 8.53%
Cc1ccc(S(=O)(=O)NC(=O)NC2CCCC2)cc1 | 0%
O=[N+]([O-])c1cccc(S(=O)(=O)NCCNS(=O)(=O)c2cccc([N+](=O)[O-])c2)c1 | -1.85%
c1ccc(-c2nc[nH]c2-c2ccccc2)cc1 | 12%
CCc1ccc(C(=O)C(C)CN2CCCCC2)cc1 (stereo not given) | -14.2%
C=C[C@@]1(C)CC(=O)[C@]2(O)[C@@]3(C)[C@@H](O)CCC(C)(C)[C@@H]3[C@H](O)[C@H](OC(C)=O)[C@@]2(C)O1 | 25.6%
CN1CCN(C2=Nc3ccccc3Sc3ccc(Cl)cc32)CC1 | -13.8%
CCN(CC)CCNC(=O)COc1ccc(OC)cc1 | -4.56%
CCCCCCCCCCCCCC(=O)OC(C)C | 8.04%
Cc1nc(-c2ccc(Cl)cc2)oc1COC(C)(C)C(=O)O | 0%
O=C(O)CCc1nc2ccccc2[nH]1 | -2.52%
CCOc1ccc(NC(C)=O)cc1 | -0.284%

Assay: qHTS of pediatric cancer cell lines to identify multiple opportunities for drug repurposing: Primary screen for LAN-5 cells (AID 1347100);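 note: plate controls were DMSO neutral control for no effect and bortezomib positive control for full effect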
Conditions: LAN-5 neuroblastoma viability, CellTiter-Glo luminescence, 48 h; series mostly up to 46 µM; activity change, negative = cytotoxic: at the top concentration
Procedure, shortened: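 Viability after 48 h compound treatment at 37C, 500-1,000 cells/well, read as ATP luminescence with CellTiter-Glo. Primary screens used 11-point (MIPE, 0.78 nM-46 µM) or 8-point (NPC, 0.59 nM-46 µM) final concentrations; follow-up screens used 11-point dilutions.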

Structure (SMILES) | activity change, negative = cytotoxic
O=C(CN1CCN(Cc2ccc3c(c2)OCO3)CC1)N1c2ccccc2Sc2ccccc21 | -9.1%
NS(=O)(=O)Cc1noc2ccccc12 | -5.29%
OC[C@H]1O[C@@H](Oc2ccc(O)cc2)[C@H](O)[C@@H](O)[C@@H]1O | -1.49%
NCc1ccccc1Sc1ccccc1CO | 8.48%
CCC1NC(=O)c2cc(S(N)(=O)=O)c(Cl)cc2N1 (stereo not given) | 14.2%
CC(=O)NO | 7.64%
Cc1ncc(CO)c(C=O)c1O | 3.93%
COc1cc(C(=O)NCc2ccc(OCCN(C)C)cc2)cc(OC)c1OC | -5.8%
Nc1ccc(S(=O)(=O)NCc2ccccc2)cc1 | 9.67%
O=C(O)CCNC(=O)c1ccccc1 | 11.2%
OCc1ccccn1 | 4.12%
NS(=O)(=O)c1ccc(Cl)c(S(N)(=O)=O)c1 | 2.79%
CC1CCc2c(N3CCC(O)CC3)c(F)cc3c(=O)c(C(=O)O)cn1c23 (stereo not given) | -15.7%
CC(=O)NCCCCCC(=O)O | 3.19%
CCN(CC)CCOc1ccccc1C(=O)CCc1ccccc1 | -3.2%
CCN[C@@H]1C[C@H](N)[C@@H](OC2OC(CN)=CCC2N)[C@H](O)[C@H]1O[C@H]1OC[C@](C)(O)[C@H](NC)[C@H]1O (stereo not given in full) | -0.753% [at 0.597 µM]
CN(C)CCOC(=O)C(c1ccccc1)C1(O)CCCC1 (stereo not given) | -10%
Cc1ccc(S(=O)(=O)NC(=O)NC2CCCC2)cc1 | 3.64%
c1ccc(-c2nc[nH]c2-c2ccccc2)cc1 | 0.399%
CCc1ccc(C(=O)C(C)CN2CCCCC2)cc1 (stereo not given) | -10.7%
C=C[C@@]1(C)CC(=O)[C@]2(O)[C@@]3(C)[C@@H](O)CCC(C)(C)[C@@H]3[C@H](O)[C@H](OC(C)=O)[C@@]2(C)O1 | 22.1%
CN1CCN(C2=Nc3ccccc3Sc3ccc(Cl)cc32)CC1 | -1.99%
Cc1nc(-c2ccc(Cl)cc2)oc1COC(C)(C)C(=O)O | -5.2%
O=C(O)CCc1nc2ccccc2[nH]1 | -1.39%
CCOc1ccc(NC(C)=O)cc1 | 0.403%

Reference: PubChem BioAssay (NCATS)
